Measurements as given in PubChem BioAssay (Tox21).
Where “and” joins values, the source holds several entries; their conditions need not be identical. Equal values may be shown once. Records with an inconclusive call do not appear. Entries that show only a call come without a potency. Calls of active or inactive are those of the source. Calls follow the shape of the dose curve; as a rule, active = well fitted activation curve with a large enough effect in the repeat runs; inconclusive = weak or mixed curves, or effect the other way; inactive = no such curve, though single readings can be large or run the other way.
Potency is read from the fitted curve at half-maximal effect.

Test: qHTS assay to identify small molecule agonists of the retinoic acid receptor (RAR) signaling pathway (AID 1159553)
Settings: C3RL4 RARE luciferase reporter, agonist, 6 h; series mostly up to 73.3 µM
Text: National Center for Advancing Translational Sciences [NCATS] NIH Chemical Genomics Center [NCGC] U.S. Environmental Protection Agency [EPA] National Institutes of Environmental Health Sciences [NIEHS] National Toxicology Program [NTP] Assay overview: All-trans Retinoic acid (atRA) is the potent natural metabolite of retinol and plays an important role in normal embryonic development and maintenance of cellular phenotype in adult animals. atRA is the activating ligand for the retinoic acid receptors (RARs) which form heterodimers with retinoid X receptors (RXRs) on the retinoic acid response element (RARE). Through activation of the RAR/RXRs nuclear receptors, atRA regulates the transcription of a large number of protein-coding genes and regulatory RNAs. Intracellular levels of atRA are controlled by the retinol signaling pathway (RSP) that regulates the biosynthesis and catabolism of atRA to maintain physiological levels. Chemicals that interfere with the RSP can cause abnormal intracellular levels of atRA and therefore are potential developmental toxicants. To assess compounds for the potential adverse effect on embryonic development through interfering with retinol signaling, a cell-based RARE luciferase reporter gene assay was used. C3RL4 cell line (OARSA/CFSAN/FDA, Laurel, MD) was used to screen Tox21 10K compound library for identifying activators of the RSP.
Assay Protocol Summary: C3RL4 cells were seeded at 1,000/well in 5 uL of assay medium into white solid 1,536-well tissue culture plates (Greiner Bio-One North America Inc. Monroe, NC) using a Multidrop Combi (Thermo Scientific, Waltham, MA) dispenser. After incubation at 37 C and 5% CO2 for an overnight, 23 nL of compounds dissolved in DMSO, positive control or DMSO only were transferred by a Pintool station (Kalypsys, San Diego, CA). After 6 hr incubation at 37 C and 5% CO2, 5 uL of Amplite Luciferase reagent (AAT Bioquest Inc. Sunnyvale, CA) was added to each assay plate using a Flying Reagent Dispenser (FRD) (Aurora Discovery, San Diego, CA). Luminescence was quantified on a ViewLux plate reader (PerkinElmer, Waltham, MA) after 30 min incubation at room temperature.
In the case of `COCC(C)N` (stereo not given), the Potency is reported as “inactive”. With `COC(=O)c1ccc(O)cc1` the Potency was “inactive”. In the case of `COc1cc2c(c(OC)c1OC)-c1ccc(OC)c(=O)cc1[C@@H](NC(C)=O)CC2`, the Potency is reported as “inactive”. With `CC(C)CC(C)CC(O)CC(C)C` (stereo not given) the Potency was “inactive”. With `NC(=O)OCC(COC(N)=O)c1ccccc1` the Potency was “inactive”. With `CC1=C(/C=C/C(C)=C/C=C/C(C)=C/C(=O)O)C(C)(C)CCC1` the Potency was 19.4 nM (active) and 9.7 nM (active) and 84.1 nM (active). For `CC(=O)CCC(C)C`, the Potency was “inactive”. For `CCCCCCCC(=O)OCC(O)CO` (stereo not given), the Potency was “inactive”. For `CC(O)COc1ccccc1` (stereo not given), the Potency was “inactive”. For `CCCCCCCCCCCCCC(=O)OC(C)C`, the Potency was “inactive”. For `CCN(CC)CCOC(=O)c1ccc(N)cc1`, the Potency was “inactive”. For `CCCCNC(=O)NS(=O)(=O)c1ccc(N)cc1`, the Potency was “inactive”. In the case of `C=CC(=O)NC(C)(C)CS(=O)(=O)O`, the Potency is reported as “inactive”. In the case of `C#C[C@]1(O)CC[C@H]2[C@@H]3CCc4cc(O)ccc4[C@H]3CC[C@@]21C`, the Potency is reported as “inactive”. For `CN(C)C=O`, the Potency was “inactive”. With `COC(=O)C1CCC(C(=O)OC)CC1` (stereo not given) the Potency was “inactive”. With `NC(=O)NO` the Potency was “inactive”. For `N[C@@H](Cc1c[nH]c2ccc(O)cc12)C(=O)O`, the Potency was “inactive”. For `CC1(C)O[C@@H]2[C@@H](CO[C@@]3(COS(N)(=O)=O)OC(C)(C)O[C@@H]23)O1`, the Potency was “inactive”. With `CO[C@H]1C=CO[C@@]2(C)Oc3c(C)c(O)c4c(O)c(c(/C=N/N5CCN(C)CC5)c(O)c4c3C2=O)NC(=O)/C(C)=C\C=C[C@H](C)[C@H](O)[C@@H](C)[C@@H](O)[C@@H](C)[C@H](OC(C)=O)[C@@H]1C` the Potency was “inactive”. For `C[C@]12C=CC(=O)C=C1CC[C@@H]1[C@@H]2C(=O)C[C@@]2(C)[C@H]1CC[C@]2(O)C(=O)CO`, the Potency was “inactive”. In the case of `CC(=O)Oc1ccccc1C(=O)O`, the Potency is reported as “inactive”. For `Cn1cnc2c1c(=O)[nH]c(=O)n2C`, the Potency was “inactive”. With `CCCCCCCCOc1ccc(C(=O)c2ccccc2)c(O)c1` the Potency was “inactive”. With `COC(=O)c1ccc(C=O)cc1` the Potency was “inactive”. For `COc1cc(O)c(C(=O)c2ccccc2)cc1S(=O)(=O)O`, the Potency was “inactive”. In the case of `N[C@@H](Cc1c[nH]c2ccccc12)C(=O)O`, the Potency is reported as “inactive”. In the case of `Cc1cccc(C)c1O`, the Potency is reported as “inactive”. With `COc1ccccc1NC(=O)CC(C)=O` the Potency was “inactive”. With `O=c1cc[nH]c(=O)[nH]1` the Potency was “inactive”. For `CC(C)(C)CC(C)(C)c1ccc(O)c(-n2nc3ccccc3n2)c1`, the Potency was “inactive”. In the case of `CC(C)Cc1ccc(C(C)C(=O)O)cc1` (stereo not given), the Potency is reported as “inactive”. With `C/C=C/c1ccc(O)c(OC)c1` the Potency was “inactive”. In the case of `c1ccc2[nH]c(-c3cscn3)nc2c1`, the Potency is reported as 8.69 µM (active) and 2.43 µM (active) and 5.31 µM (active). In the case of `O=[N+]([O-])c1ccc(O)cc1`, the Potency is reported as “inactive”. With `CC1=NN(c2ccccc2)C(=O)C1` the Potency was “inactive”. For `CCOCCO`, the Potency was “inactive”. With `Oc1cccc(O)c1` the Potency was “inactive”. With `NC(=O)c1ccc([N+](=O)[O-])cc1Cl` the Potency was “inactive”. For `C=C(C)OC(C)=O`, the Potency was “inactive”.
